Data as given in PubChem BioAssay AID1159580 (chemical genetic matrix, 2015).
Several values for one entry are separate records, joined by “and”; a condition that tells them apart may be missing. Equal entries are not always repeated. Among all 5,500 compounds or so, about 2,000 (36%) were called active. Another 18% or so got no clear call; they are omitted. No stated cut-off is given here; in the data, active means normalized growth mostly below about 0.91 (no sharp cut-off); inconclusive means no clear call, values can overlap the other calls; inactive means mostly above about 0.92. Some of the results follow.

Assay: chemical genetic growth profiling, strain panel (AID 1159580);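 further: tested at 20 µM; growth read once vehicle control cultures reached saturation at 30 °C; 1 = growth at the plate median or of vehicle wells; lower values mean less growth of the strain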
Settings: growth OD

Measured: normalized growth

O=C(O)C(O)C(O)C(O)C(O)C(=O)O (stereo unspecified)
inactive: S. cerevisiae deletion strains, locus YBR021W, strain FUR4, active compounds read low 0.99 | S. cerevisiae deletion strains, locus YBR229C, strain ROT2, active compounds read low 0.998 | S. cerevisiae deletion strains, locus YCL029C, strain bik1, active compounds read low 0.982 | S. cerevisiae deletion strains, locus YDL035C, strain GPR1, active compounds read low 1.04 | S. cerevisiae deletion strains, locus YDL074C, strain BRE1, active compounds read low 1.04 | S. cerevisiae deletion strains, locus YDL101C, strain DUN1, active compounds read low 0.988 | S. cerevisiae deletion strains, locus YDL185W, strain tfp1, active compounds read low 1 | S. cerevisiae deletion strains, locus YDL192W, strain arf1, active compounds read low 0.993 | S. cerevisiae deletion strains, locus YDR101C, strain arx1, active compounds read low 0.983 | S. cerevisiae deletion strains, locus YDR150W, strain NUM1, active compounds read low 1.02 | S. cerevisiae deletion strains, locus YDR162C, strain NBP2, active compounds read low 1.01 | S. cerevisiae deletion strains, locus YDR318W, strain mcm21, active compounds read low 1 | S. cerevisiae deletion strains, locus YDR388W, active compounds read low 0.993 | S. cerevisiae deletion strains, locus YDR502C, strain sam2, active compounds read low 0.991 | S. cerevisiae deletion strains, locus YEL061C, strain CIN8, active compounds read low 1.06 | S. cerevisiae deletion strains, locus YER110C, active compounds read low 0.982 | S. cerevisiae deletion strains, locus YER155C, strain BEM2, active compounds read low 0.994 | S. cerevisiae deletion strains, locus YER167W, strain BCK2, active compounds read low 1 | S. cerevisiae deletion strains, locus YGL078C, strain dbp3, active compounds read low 0.994 | S. cerevisiae deletion strains, locus YGL086W, strain mad1, active compounds read low 0.966 | S. cerevisiae deletion strains, locus YGL248W, strain PDE1, active compounds read low 0.997 | S. cerevisiae deletion strains, locus YGR078C, strain PAC10, active compounds read low 0.997 | S. cerevisiae deletion strains, locus YGR135W, strain pre9, active compounds read low 0.991 | S. cerevisiae deletion strains, locus YGR229C, strain SMI1, active compounds read low 1.03 | S. cerevisiae deletion strains, locus YGR252W, strain gcn5, active compounds read low 1.04 | S. cerevisiae deletion strains, locus YHR030C, strain SLT2, active compounds read low 1 and 0.993 | S. cerevisiae deletion strains, locus YHR079C, strain IRE1 (second series), active compounds read low 0.99 | S. cerevisiae deletion strains, locus YHR079C, strain IRE1, active compounds read low 1 | S. cerevisiae deletion strains, locus YHR094C, strain hxt1, active compounds read low 0.989 | S. cerevisiae deletion strains, locus YHR129C, strain ARP1, active compounds read low 1.01 | S. cerevisiae deletion strains, locus YHR200W, strain rpn10, active compounds read low 0.983 | S. cerevisiae deletion strains, locus YIL066C, strain RNR3, active compounds read low 0.985 | S. cerevisiae deletion strains, locus YIL073C, strain SPO22, active compounds read low 1.01 | S. cerevisiae deletion strains, locus YIL125W, strain kgd1, active compounds read low 0.984 | S. cerevisiae deletion strains, locus YIR030C, strain dcg1, active compounds read low 0.986 | S. cerevisiae deletion strains, locus YJL095W, strain BCK1, active compounds read low 1.02 and 0.995 | S. cerevisiae deletion strains, locus YJL134W, strain LCB3, active compounds read low 1 | S. cerevisiae deletion strains, locus YJL168C, strain set2, active compounds read low 0.988 | S. cerevisiae deletion strains, locus YJL187C, strain SWE1 (second series), active compounds read low 0.996 | S. cerevisiae deletion strains, locus YJR043C, strain POL32, active compounds read low 1.01 | S. cerevisiae deletion strains, locus YJR066W, strain TOR1, active compounds read low 0.942 | S. cerevisiae deletion strains, locus YKL009W, strain mrt4, active compounds read low 0.966 | S. cerevisiae deletion strains, locus YKL068W, active compounds read low 0.998 | S. cerevisiae deletion strains, locus YKL085W, strain MDH1 (second series), active compounds read low 0.983 | S. cerevisiae deletion strains, locus YKL085W, strain MDH1, active compounds read low 0.983 | S. cerevisiae deletion strains, locus YKL190W, strain CNB1, active compounds read low 1.03 | S. cerevisiae deletion strains, locus YKR001C, strain vps1, active compounds read low 0.985 | S. cerevisiae deletion strains, locus YLR039C, strain RIC1, active compounds read low 1.07 | S. cerevisiae deletion strains, locus YLR058C, strain SHM2, active compounds read low 1 | S. cerevisiae deletion strains, locus YLR102C, strain apc9, active compounds read low 0.99 | S. cerevisiae deletion strains, locus YLR113W, strain HOG1, active compounds read low 0.995 | S. cerevisiae deletion strains, locus YLR262C, strain YPT6, active compounds read low 1.14 | S. cerevisiae deletion strains, locus YLR268W, strain sec22, active compounds read low 0.972 | S. cerevisiae deletion strains, locus YLR330W, strain CHS5, active compounds read low 0.992 | S. cerevisiae deletion strains, locus YLR342W, strain FKS1 (second series), active compounds read low 1 | S. cerevisiae deletion strains, locus YLR371W, strain rom2, active compounds read low 0.977 | S. cerevisiae deletion strains, locus YLR418C, strain cdc73, active compounds read low 0.993 | S. cerevisiae deletion strains, locus YML016C, strain PPZ1, active compounds read low 0.982 | S. cerevisiae deletion strains, locus YML032C, strain rad52, active compounds read low 1.02 | S. cerevisiae deletion strains, locus YML124C, strain tub3, active compounds read low 0.985 | S. cerevisiae deletion strains, locus YMR078C, strain ctf18, active compounds read low 0.983 | S. cerevisiae deletion strains, locus YMR223W, strain ubp8, active compounds read low 1.01 | S. cerevisiae deletion strains, locus YMR263W, strain SAP30, active compounds read low 1 | S. cerevisiae deletion strains, locus YMR307W, strain GAS1, active compounds read low 1.1 | S. cerevisiae deletion strains, locus YNL067W, strain RPL9B, active compounds read low 1 | S. cerevisiae deletion strains, locus YNL183C, strain NPR1, active compounds read low 0.909 | S. cerevisiae deletion strains, locus YNL233W, strain BNI4, active compounds read low 1 | S. cerevisiae deletion strains, locus YNL250W, strain rad50, active compounds read low 0.972 | S. cerevisiae deletion strains, locus YNL271C, strain bni1, active compounds read low 0.984 | S. cerevisiae deletion strains, locus YNL298W, strain CLA4, active compounds read low 0.992 | S. cerevisiae deletion strains, locus YNL307C, strain MCK1, active compounds read low 0.979 | S. cerevisiae deletion strains, locus YNL322C, strain KRE1, active compounds read low 1 | S. cerevisiae deletion strains, locus YNR052C, strain pop2, active compounds read low 1 | S. cerevisiae deletion strains, locus YOL006C, strain TOP1, active compounds read low 0.989 | S. cerevisiae deletion strains, locus YOL012C, strain htz1 0.785 | S. cerevisiae deletion strains, locus YOL147C, strain pex11, active compounds read low 0.991 | S. cerevisiae deletion strains, locus YOR061W, strain CKA2, active compounds read low 0.997 | S. cerevisiae deletion strains, locus YOR069W, strain VPS5, active compounds read low 1 | S. cerevisiae deletion strains, locus YOR136W, strain idh2, active compounds read low 0.983 | S. cerevisiae deletion strains, locus YOR144C, strain elg1, active compounds read low 0.982 | S. cerevisiae deletion strains, locus YOR184W, strain ser1, active compounds read low 0.993 | S. cerevisiae deletion strains, locus YOR231W, strain MKK1, active compounds read low 1.01 | S. cerevisiae deletion strains, locus YOR316C, strain cot1, active compounds read low 0.983 | S. cerevisiae deletion strains, locus YPL241C, strain CIN2, active compounds read low 1.05 | S. cerevisiae deletion strains, locus YPL256C, strain CLN2, active compounds read low 0.978 | S. cerevisiae deletion strains, locus YPR119W, strain clb2, active compounds read low 0.986 | S. cerevisiae deletion strains, locus YPR141C, strain kar3, active compounds read low 0.986 | S. cerevisiae deletion strains, locus YPR163C, strain tif3, active compounds read low 0.982 | S. cerevisiae deletion strains, locus YPR167C, strain met16, active compounds read low 0.988 | S. cerevisiae deletion strains, strain wtn01, active compounds read low 0.971 | S. cerevisiae strains, strain wild type, active compounds read low 1.03
